Test results from ChEMBL document CHEMBL1961873, “Compounds: GSK PKIS; Assays: Nanosyn kinase panel” (2012).

Columns and labels:
[1] = target: Protein kinase C gamma type (Homo sapiens) (UniProt P05129); conditions: at 1 µM;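 also: each value is an averaged percent inhibition of the enzyme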
[2] = target: T1, Protein kinase C iota type (Homo sapiens) (UniProt P41743); conditions: at 0.1 µM
T1 sequence (whole entry): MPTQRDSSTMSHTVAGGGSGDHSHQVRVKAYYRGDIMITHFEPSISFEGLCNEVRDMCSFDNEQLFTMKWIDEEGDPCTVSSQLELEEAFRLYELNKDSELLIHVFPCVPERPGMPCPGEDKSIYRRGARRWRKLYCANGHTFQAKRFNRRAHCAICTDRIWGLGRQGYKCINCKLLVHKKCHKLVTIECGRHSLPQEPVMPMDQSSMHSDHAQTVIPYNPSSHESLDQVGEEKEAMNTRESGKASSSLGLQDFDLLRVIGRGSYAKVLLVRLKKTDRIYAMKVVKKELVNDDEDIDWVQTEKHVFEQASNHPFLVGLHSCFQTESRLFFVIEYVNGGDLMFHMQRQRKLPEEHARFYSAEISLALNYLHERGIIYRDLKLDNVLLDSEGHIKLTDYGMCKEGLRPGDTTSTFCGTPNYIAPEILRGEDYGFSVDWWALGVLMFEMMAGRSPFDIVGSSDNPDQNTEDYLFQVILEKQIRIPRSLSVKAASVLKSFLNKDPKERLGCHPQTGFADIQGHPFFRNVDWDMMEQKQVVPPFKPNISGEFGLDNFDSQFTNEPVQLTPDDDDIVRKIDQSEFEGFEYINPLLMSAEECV

[3] = target: T1, Protein kinase C iota type (Homo sapiens); conditions: at 1 µM
[4] = target: Protein kinase C theta type (Homo sapiens) (UniProt Q04759); conditions: at 0.1 µM
[5] = target: Protein kinase C theta type (Homo sapiens) (UniProt Q04759); conditions: at 1 µM
[6] = target: Protein kinase C beta type (Homo sapiens) (UniProt P05771); conditions: at 0.1 µM
[7] = target: Protein kinase C beta type (Homo sapiens) (UniProt P05771); conditions: at 1 µM
[8] = target: T2, Serine/threonine-protein kinase D1 (Homo sapiens) (UniProt Q15139); conditions: at 0.1 µM
T2 sequence (whole entry): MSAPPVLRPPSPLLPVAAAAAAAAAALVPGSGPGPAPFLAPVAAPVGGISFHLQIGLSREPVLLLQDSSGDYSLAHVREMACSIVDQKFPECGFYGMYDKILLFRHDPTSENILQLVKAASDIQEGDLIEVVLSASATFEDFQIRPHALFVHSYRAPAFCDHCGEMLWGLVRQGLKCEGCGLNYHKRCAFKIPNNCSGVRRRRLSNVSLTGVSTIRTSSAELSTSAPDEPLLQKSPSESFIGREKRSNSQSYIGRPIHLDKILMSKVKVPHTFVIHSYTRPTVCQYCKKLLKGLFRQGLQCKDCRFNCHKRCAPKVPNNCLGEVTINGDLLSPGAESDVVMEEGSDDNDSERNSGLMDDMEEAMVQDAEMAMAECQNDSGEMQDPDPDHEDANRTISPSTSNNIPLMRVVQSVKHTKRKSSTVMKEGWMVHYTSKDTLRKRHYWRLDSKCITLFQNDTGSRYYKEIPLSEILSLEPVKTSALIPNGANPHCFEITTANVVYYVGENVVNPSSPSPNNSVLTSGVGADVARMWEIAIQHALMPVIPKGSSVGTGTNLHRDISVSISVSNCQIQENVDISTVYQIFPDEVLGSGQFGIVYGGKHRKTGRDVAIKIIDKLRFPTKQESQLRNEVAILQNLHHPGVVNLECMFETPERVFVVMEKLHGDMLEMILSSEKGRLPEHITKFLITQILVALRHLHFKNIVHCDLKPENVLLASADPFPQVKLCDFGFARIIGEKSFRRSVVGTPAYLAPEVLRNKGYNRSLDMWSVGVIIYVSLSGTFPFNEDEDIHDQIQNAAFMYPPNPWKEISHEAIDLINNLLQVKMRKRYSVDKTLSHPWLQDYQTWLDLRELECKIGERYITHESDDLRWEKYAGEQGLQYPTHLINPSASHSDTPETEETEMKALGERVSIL

[9] = target: T2, Serine/threonine-protein kinase D1 (Homo sapiens); conditions: at 1 µM
[10] = target: T3, Serine/threonine-protein kinase D2 (Homo sapiens) (UniProt Q9BZL6); conditions: at 0.1 µM
T3 sequence (whole entry): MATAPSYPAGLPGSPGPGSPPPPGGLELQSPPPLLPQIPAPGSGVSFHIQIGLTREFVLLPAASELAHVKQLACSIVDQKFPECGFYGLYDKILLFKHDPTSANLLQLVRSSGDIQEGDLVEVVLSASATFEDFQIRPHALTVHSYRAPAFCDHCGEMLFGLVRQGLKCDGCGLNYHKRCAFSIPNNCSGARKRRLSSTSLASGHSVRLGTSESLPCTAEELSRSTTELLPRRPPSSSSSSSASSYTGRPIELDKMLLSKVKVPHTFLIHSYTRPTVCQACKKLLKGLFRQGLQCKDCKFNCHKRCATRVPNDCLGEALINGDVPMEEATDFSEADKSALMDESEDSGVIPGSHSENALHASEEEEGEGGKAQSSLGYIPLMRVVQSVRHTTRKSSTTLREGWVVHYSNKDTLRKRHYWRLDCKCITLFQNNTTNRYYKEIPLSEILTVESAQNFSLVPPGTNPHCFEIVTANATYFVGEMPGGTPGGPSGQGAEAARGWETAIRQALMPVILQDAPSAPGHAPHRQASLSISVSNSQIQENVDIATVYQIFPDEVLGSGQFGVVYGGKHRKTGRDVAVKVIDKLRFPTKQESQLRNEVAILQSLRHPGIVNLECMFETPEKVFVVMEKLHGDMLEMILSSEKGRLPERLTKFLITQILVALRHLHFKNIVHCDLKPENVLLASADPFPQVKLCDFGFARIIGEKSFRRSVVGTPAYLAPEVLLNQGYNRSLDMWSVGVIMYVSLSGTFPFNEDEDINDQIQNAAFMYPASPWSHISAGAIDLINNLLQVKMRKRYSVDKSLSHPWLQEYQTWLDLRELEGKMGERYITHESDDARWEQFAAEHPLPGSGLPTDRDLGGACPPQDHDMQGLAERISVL

[11] = target: T3, Serine/threonine-protein kinase D2 (Homo sapiens); conditions: at 1 µM
[12] = target: T4, Serine/threonine-protein kinase D3 (Homo sapiens) (UniProt O94806); conditions: at 0.1 µM
T4 sequence (whole entry): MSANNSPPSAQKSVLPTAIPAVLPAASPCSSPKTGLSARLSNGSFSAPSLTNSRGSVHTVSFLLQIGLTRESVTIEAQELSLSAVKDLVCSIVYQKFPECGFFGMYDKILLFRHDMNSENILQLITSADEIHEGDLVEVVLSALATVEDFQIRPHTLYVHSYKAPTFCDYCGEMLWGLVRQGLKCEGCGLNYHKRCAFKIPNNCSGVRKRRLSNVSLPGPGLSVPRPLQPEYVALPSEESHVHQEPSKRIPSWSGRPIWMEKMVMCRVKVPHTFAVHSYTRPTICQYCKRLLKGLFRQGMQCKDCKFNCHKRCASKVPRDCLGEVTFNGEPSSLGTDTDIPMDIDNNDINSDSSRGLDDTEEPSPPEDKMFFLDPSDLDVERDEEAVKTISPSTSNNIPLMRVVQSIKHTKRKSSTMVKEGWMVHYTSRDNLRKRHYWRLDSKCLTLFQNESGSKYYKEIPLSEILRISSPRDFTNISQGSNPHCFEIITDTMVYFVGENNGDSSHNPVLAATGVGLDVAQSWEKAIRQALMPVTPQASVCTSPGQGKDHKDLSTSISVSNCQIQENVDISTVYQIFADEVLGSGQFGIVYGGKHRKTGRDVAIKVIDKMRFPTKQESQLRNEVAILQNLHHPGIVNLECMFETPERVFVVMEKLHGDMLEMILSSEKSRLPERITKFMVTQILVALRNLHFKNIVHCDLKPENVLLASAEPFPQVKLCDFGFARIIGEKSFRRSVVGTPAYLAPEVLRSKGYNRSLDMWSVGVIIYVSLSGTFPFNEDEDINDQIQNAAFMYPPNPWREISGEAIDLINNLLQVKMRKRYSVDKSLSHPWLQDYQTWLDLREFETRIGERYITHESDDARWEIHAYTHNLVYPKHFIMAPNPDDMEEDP

[13] = target: T4, Serine/threonine-protein kinase D3 (Homo sapiens); conditions: at 1 µM
[14] = target: T5, cGMP-dependent protein kinase 1 (Homo sapiens) (UniProt Q13976); conditions: at 0.1 µM
T5 sequence (whole entry): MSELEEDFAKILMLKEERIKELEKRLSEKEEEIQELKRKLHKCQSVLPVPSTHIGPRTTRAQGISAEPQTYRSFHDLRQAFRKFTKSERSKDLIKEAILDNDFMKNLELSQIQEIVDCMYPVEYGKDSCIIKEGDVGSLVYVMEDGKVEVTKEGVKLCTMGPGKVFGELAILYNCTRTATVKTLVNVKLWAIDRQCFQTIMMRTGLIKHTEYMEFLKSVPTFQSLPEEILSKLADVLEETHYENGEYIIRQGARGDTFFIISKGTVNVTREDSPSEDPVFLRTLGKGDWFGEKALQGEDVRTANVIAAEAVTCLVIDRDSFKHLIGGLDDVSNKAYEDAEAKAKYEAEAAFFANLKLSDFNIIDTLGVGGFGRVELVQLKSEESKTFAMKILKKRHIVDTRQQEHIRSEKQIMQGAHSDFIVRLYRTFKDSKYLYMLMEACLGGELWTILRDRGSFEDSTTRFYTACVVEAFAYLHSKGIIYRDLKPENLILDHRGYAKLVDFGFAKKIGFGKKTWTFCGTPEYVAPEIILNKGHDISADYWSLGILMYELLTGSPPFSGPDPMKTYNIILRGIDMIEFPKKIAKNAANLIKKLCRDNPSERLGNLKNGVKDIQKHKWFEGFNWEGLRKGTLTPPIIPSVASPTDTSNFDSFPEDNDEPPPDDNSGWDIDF

[15] = target: T5, cGMP-dependent protein kinase 1 (Homo sapiens); conditions: at 1 µM
[16] = target: T6, cGMP-dependent protein kinase 2 (Homo sapiens) (UniProt Q13237); conditions: at 0.1 µM
T6 sequence (whole entry): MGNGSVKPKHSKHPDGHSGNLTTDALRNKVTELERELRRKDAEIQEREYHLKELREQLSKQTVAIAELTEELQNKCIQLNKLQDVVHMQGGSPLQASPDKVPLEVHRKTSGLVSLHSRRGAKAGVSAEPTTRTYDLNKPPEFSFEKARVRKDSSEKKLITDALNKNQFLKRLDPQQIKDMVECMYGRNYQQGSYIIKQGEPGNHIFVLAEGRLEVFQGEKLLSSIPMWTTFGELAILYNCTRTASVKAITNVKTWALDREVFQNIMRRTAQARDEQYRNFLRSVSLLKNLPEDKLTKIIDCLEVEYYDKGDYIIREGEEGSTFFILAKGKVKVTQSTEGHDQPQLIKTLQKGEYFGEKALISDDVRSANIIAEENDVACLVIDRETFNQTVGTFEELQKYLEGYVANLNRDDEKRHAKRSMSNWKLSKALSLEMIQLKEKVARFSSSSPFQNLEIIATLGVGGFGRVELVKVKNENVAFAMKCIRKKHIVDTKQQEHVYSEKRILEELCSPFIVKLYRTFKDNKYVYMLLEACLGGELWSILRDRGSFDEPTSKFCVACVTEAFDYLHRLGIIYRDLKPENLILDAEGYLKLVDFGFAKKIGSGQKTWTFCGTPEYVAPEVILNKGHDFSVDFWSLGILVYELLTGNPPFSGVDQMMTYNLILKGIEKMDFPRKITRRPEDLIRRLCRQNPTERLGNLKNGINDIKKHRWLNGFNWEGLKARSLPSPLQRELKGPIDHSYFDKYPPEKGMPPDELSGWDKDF

[17] = target: T6, cGMP-dependent protein kinase 2 (Homo sapiens); conditions: at 1 µM
[18] = target: T7, cAMP-dependent protein kinase catalytic subunit PRKX (Homo sapiens) (UniProt P51817); conditions: at 0.1 µM
T7 sequence (whole entry): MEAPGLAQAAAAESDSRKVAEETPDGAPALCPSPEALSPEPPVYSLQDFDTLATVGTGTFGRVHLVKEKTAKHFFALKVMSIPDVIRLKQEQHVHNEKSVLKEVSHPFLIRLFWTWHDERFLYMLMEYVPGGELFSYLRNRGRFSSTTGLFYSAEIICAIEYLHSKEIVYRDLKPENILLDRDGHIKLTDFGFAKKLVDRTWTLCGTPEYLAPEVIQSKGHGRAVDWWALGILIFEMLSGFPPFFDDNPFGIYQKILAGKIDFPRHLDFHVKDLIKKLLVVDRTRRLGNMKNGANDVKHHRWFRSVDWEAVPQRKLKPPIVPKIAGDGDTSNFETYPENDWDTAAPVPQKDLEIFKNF

[19] = target: T7, cAMP-dependent protein kinase catalytic subunit PRKX (Homo sapiens); conditions: at 1 µM
[20] = target: Rho-associated protein kinase 1 (Homo sapiens) (UniProt Q13464); conditions: at 0.1 µM;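 also: values are mean percent inhibition of ROCK1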
Rho-associated protein kinase 1 (Homo sapiens), sequence (Q13464 2-1354 limits assumed): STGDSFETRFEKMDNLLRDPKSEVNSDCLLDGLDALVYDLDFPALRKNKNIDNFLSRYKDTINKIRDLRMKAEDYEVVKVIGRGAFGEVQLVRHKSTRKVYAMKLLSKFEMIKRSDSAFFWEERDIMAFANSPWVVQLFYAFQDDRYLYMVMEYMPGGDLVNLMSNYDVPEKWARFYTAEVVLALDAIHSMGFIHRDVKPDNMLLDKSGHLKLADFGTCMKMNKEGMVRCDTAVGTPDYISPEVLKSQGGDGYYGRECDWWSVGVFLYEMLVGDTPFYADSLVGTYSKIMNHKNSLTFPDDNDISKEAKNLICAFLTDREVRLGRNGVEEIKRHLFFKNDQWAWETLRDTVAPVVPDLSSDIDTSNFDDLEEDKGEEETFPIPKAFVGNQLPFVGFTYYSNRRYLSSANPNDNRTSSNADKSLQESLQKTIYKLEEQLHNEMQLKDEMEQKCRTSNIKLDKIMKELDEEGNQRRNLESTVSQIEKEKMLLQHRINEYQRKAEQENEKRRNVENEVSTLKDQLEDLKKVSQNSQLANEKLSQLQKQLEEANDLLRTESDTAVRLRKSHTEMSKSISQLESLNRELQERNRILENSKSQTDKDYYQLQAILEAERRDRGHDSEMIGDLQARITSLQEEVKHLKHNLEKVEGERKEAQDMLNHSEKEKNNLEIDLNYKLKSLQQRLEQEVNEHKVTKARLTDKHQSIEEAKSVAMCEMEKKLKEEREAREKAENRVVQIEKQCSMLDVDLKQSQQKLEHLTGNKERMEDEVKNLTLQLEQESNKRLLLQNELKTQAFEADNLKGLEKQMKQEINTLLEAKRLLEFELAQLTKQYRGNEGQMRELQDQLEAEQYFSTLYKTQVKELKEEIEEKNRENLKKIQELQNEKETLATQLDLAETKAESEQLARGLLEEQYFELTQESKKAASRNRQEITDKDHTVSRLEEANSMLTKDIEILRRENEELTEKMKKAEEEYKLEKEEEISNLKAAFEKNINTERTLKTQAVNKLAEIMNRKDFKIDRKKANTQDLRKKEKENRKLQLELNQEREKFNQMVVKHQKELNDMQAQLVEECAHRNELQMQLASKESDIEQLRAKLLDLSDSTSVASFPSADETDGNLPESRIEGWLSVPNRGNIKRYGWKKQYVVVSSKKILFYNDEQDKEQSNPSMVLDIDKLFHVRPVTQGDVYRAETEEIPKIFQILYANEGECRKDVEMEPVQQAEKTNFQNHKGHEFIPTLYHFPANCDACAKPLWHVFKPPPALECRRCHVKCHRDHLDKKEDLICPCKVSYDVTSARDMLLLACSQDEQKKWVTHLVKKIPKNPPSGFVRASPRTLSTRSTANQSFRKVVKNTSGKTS

Protein kinase C theta type (Homo sapiens), sequence (Q04759 whole entry, looked up): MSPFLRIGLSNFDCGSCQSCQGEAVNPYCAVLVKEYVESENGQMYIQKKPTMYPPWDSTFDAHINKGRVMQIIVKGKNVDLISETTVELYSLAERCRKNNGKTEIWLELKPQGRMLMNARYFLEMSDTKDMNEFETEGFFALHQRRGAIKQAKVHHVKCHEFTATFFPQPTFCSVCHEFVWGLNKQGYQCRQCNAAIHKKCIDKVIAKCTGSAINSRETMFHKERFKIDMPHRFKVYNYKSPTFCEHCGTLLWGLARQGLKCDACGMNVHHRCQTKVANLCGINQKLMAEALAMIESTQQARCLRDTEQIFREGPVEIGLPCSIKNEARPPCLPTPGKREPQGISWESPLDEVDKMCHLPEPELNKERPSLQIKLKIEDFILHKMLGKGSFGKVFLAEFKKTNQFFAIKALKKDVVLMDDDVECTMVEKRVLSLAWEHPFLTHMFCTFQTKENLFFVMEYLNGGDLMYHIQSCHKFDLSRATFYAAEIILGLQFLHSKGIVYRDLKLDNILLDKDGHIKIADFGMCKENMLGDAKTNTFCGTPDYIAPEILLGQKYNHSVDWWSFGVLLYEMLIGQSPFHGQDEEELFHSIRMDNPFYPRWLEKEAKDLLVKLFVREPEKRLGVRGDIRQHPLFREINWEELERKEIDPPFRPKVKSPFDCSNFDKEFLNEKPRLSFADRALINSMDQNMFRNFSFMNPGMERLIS
Protein kinase C beta type (Homo sapiens), sequence (P05771 2-671 limits assumed): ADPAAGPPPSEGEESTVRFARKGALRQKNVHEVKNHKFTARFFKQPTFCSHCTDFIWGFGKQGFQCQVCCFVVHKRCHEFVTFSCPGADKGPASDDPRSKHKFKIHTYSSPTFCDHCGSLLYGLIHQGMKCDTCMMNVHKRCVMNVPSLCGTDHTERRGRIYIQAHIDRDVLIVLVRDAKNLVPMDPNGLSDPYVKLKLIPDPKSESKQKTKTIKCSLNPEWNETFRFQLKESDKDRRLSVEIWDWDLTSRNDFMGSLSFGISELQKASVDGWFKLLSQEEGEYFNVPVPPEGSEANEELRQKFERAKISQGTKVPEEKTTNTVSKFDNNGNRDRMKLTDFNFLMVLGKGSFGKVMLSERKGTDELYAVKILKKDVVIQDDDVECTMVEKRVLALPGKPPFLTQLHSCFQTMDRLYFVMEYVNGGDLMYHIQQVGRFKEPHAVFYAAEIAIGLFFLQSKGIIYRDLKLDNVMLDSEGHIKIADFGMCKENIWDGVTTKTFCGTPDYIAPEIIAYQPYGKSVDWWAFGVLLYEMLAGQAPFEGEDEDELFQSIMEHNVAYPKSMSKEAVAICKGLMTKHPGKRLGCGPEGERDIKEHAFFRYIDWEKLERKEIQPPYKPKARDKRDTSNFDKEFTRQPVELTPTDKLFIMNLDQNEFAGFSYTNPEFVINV

Compound | inhibition [1] [%] | inhibition [2] [%] | inhibition [3] [%] | inhibition [4] [%] | inhibition [5] [%] | inhibition [6] [%] | inhibition [7] [%] | inhibition [8] [%] | inhibition [9] [%] | inhibition [10] [%] | inhibition [11] [%] | inhibition [12] [%] | inhibition [13] [%] | inhibition [14] [%] | inhibition [15] [%] | inhibition [16] [%] | inhibition [17] [%] | inhibition [18] [%] | inhibition [19] [%] | inhibition [20] [%]
NS(=O)(=O)c1cccc(-c2cc3ccncc3cc2OCc2ccccc2)c1 | 4.07 | 2.51 | 3.39 | 2.29 | 1.87 | 2.02 | 2.23 | 4.25 | 7.09 | 5.29 | 5.47 | 6.19 | 6.3 | 3.6 | 4.53 | 2.72 | 5.57 | 1.93 | 0.54 | 0.94
COc1cc(/C=N/Nc2ncnc3c2cnn3C(C)C)ccc1O | 5.96 | 1.94 | 1.52 | 1.33 | 4.03 | 1.47 | 4.67 | 1.79 | 1.16 | 1.45 | 1.41 | 1.37 | 1.6 | 3.26 | 3.14 | 0.71 | 2.16 | 0.57 | 0.81 | 0.31
CCCN1CCCC(c2ccc(Nc3nc(Nc4cc(F)ccc4C(N)=O)c4cc[nH]c4n3)c(OC)c2)C1 (stereo not given) | 22 | 0.84 | 2.93 | 1.64 | 4.89 | 1.85 | 5.27 | 32.2 | 79.5 | 25.9 | 81.1 | 19.6 | 72.7 | 7.1 | 32.9 | 4.78 | 26.3 | 0.44 | 0.52 | 22.5
Nc1ccc(C#Cc2cncnc2Nc2ccc(OCc3cccc(F)c3)c(Cl)c2)cc1 | 1.26 | 1.82 | 1.53 | 1.3 | 1.13 | 0.84 | 0.6 | 4.09 | 3.44 | 3.76 | 2.21 | 2.59 | 2.64 | 3.04 | 1.31 | 2.28 | 0.99 | 1.33 | 1.72 | 0.74
